According to PubChem BioAssay AID504333 (National Center for Advancing Translational Sciences (NCATS), 2011):
Several values for one entry are separate records, joined by “and”; a condition that tells them apart may be missing. Equal entries are not always repeated. Hit rate of the full screen: of about 360,000 compounds, about 16,000 (4.4%) were called active. Where a call stands in place of a potency, no number is given. About 9% were inconclusive and are not listed. The call rests on the fitted dose curve; in most records, active means well fitted inhibition curve with a large enough effect; inconclusive means small, poorly fitted or top-dose-only effect; inactive means no such curve, though single readings can be large or run the other way. Only a selection was taken, and actives are over-represented in it overall. Some compounds were tested as several samples or in several runs, with calls that do not always agree.

Target: Bromodomain adjacent to zinc finger domain protein 2B (Homo sapiens) (UniProt Q9UIF8)
Test: qHTS Assay for Inhibitors of BAZ2B; further: nearly all actives have a fitted effect of over 60% in size
Conditions: AlphaScreen BAZ2B-H3K14Ac peptide displacement; series mostly up to 114 µM
Summary of the method: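 AlphaScreen displacement: compounds (up to 110uM) incubated 30 min at room temperature with a preformed 50 nM BAZ2B/50 nM biotinylated H3K14Ac peptide complex in PBS pH 7.4 with Tween-20. Donor and acceptor beads at 10 ug/mL final added, 20 min light-protected before reading.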
Potency means the concentration at half of the fitted maximal effect.

Sequence of Bromodomain adjacent to zinc finger domain protein 2B (Homo sapiens) (Q9UIF8 whole entry, looked up, the tested form may be a part): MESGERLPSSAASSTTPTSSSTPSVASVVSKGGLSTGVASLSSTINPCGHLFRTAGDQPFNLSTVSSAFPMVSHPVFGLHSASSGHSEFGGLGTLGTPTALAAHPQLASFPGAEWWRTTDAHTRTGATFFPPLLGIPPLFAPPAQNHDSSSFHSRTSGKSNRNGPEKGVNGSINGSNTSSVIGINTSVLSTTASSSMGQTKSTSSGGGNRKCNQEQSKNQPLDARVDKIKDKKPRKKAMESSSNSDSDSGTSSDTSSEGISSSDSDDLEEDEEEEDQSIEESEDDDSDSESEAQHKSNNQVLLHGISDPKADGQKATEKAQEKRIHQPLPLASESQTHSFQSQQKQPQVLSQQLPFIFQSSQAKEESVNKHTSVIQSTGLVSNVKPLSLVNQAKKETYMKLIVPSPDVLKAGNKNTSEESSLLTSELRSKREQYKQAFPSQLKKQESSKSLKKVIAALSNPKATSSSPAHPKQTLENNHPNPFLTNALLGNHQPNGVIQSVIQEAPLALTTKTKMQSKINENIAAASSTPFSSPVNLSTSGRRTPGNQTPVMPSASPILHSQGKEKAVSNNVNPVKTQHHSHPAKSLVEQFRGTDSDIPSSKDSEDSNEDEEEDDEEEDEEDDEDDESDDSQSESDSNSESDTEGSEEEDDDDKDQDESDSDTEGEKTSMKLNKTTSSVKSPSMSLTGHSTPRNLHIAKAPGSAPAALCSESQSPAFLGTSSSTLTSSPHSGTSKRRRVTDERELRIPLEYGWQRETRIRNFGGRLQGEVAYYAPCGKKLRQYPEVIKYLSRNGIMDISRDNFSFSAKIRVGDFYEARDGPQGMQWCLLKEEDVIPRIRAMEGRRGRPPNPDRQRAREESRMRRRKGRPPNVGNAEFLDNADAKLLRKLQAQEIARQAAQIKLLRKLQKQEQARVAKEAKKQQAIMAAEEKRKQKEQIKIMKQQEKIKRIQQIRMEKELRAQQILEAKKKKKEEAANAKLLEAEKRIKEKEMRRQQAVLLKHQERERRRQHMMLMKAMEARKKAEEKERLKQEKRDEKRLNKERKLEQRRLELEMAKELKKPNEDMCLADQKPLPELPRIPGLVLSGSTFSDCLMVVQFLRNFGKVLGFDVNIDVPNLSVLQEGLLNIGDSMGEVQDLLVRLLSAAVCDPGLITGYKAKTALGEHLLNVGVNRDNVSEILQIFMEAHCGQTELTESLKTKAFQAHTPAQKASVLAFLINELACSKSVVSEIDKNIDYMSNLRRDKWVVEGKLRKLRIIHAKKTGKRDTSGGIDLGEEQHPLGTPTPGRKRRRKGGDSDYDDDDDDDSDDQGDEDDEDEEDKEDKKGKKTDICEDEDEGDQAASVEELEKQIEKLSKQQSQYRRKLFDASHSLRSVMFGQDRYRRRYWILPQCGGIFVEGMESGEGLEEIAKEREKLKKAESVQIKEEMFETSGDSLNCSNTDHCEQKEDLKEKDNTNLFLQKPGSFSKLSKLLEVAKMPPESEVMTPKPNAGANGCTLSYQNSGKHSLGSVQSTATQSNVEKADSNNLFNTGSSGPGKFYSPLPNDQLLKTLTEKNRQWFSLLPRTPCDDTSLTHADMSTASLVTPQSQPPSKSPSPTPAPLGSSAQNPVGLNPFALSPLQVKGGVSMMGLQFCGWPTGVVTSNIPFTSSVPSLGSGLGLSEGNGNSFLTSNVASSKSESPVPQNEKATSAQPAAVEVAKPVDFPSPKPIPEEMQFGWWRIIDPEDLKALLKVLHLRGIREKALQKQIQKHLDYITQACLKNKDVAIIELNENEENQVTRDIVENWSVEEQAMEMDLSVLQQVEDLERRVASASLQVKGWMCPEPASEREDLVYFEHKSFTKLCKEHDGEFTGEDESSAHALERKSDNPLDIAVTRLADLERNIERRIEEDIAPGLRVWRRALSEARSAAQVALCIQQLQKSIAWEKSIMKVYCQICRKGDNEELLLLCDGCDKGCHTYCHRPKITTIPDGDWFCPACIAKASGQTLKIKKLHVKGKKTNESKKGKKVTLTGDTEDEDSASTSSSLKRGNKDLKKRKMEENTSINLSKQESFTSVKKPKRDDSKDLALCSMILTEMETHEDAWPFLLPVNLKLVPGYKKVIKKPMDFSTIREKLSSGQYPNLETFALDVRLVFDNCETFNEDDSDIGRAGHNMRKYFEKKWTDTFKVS

Row | Structure (SMILES) | Potency
1 | Cc1cc2c(cc3c(SCc4cccc(Cl)c4)nnc(C)n32)o1 | 25.1 µM (active)
2 | COc1ccc(-c2nn(CC(=O)Nc3ccccc3F)c3c2cnc2ccc(F)cc23)cc1 | inactive
3 | COC(=O)CN1C(=O)CSc2ccc(S(=O)(=O)Nc3cc(C)ccc3C)cc21 | inactive
4 | COc1ccc(-c2nc3sc(CCNC(=O)C(C)(C)C)c(C)n3n2)cc1 | inactive
5 | CCN(CC)c1ccc(NC(=O)Cn2nc3c(cc2=O)CCCC3)c(C)c1 | inactive
6 | COc1cc(NS(=O)(=O)c2ccc3ccccc3c2)c2ncccc2c1 | inactive
7 | Cc1ccccc1C(=O)NCc1nc(-c2ccc(Cl)cc2)no1 | inactive
8 | Clc1cccc(N=C2NN=C(c3ccc4c(c3)OCCO4)CS2)c1 | inactive
9 | COC(=O)c1cc2occc2n1Cc1nc(-c2ccc(C)cc2)oc1C | inactive
10 | COCCCNC(=O)Cn1cc(/C=C(\C#N)C(=O)N2CCN(c3ccccc3)CC2)c2ccccc21 | inactive
11 | O=C(CCCCn1c(=O)c2ccccc2n(CC(=O)Nc2cccc(C(F)(F)F)c2)c1=O)NCc1ccc2c(c1)OCO2 | inactive
12 | CCOc1c(CNCc2ccc(C(=O)O)cc2)cccc1OC | inactive
13 | NC(=O)N/N=C\c1cccs1 | inactive
14 | CCS(=O)(=O)N1CCc2cc(C(=O)N3CCN(c4ccccc4OC)CC3)ccc21 | inactive
15 | CC(=O)N1CCc2cc(Br)cc(S(=O)(=O)CCC(=O)NCCc3ccc(Cl)cc3)c21 | inactive
16 | Cc1cccn2c(=O)c3cc(C(=O)NC(C)c4ccccc4)c(=N)n(CCCO)c3nc12 (stereo not given) | inactive
17 | NC(=O)CSc1nc2c(oc3ccccc32)c(=O)n1Cc1ccccc1 | inactive
18 | Oc1c(Cl)cc(Cl)c(Cl)c1Cc1c(O)c(Cl)cc(Cl)c1Cl | 50.1 µM (active)
19 | Cc1ccc(C(=O)OCc2nc(N)nc(Nc3ccccc3C)n2)cc1 | inactive
20 | O=C(Cn1cc(SCc2cccc(Cl)c2)c2ccccc21)N1CCCCC1 | inactive
21 | Cc1ccc(-n2ncc(C(=O)N(C)Cc3ccccc3)c2-n2cccc2)cc1 | inactive
22 | COc1ccc(Cl)cc1NC(=O)CCC(=O)c1ccc(C)cc1 | inactive

Row | Structure (SMILES) | Potency
23 | COc1cccc(Cn2cnc3c([N+](=O)[O-])c(C)c(C)cc32)c1 | inactive
24 | Cn1c(C(=O)Nc2cccc(C(F)(F)F)c2)cc2c(=O)n3ccccc3nc21 | inactive
25 | O=C(Cc1ccccc1)NC(=S)Nc1ccc(N2CCCCC2)cc1 | 12.6 µM (active)
26 | CC1CN(C(=O)N2CCC(C(=O)NCc3ccco3)CC2)c2cc(Cl)ccc2O1 (stereo not given) | inactive
27 | CCOC(=O)c1cc2c(=O)n3ccccc3nc2n(CCCOC)c1=NC(=O)C(C)(C)Oc1ccc(Cl)cc1 | inactive
28 | O=C(NCCCO)c1nn(-c2ccc(Cl)cc2)nc1CO | inactive
29 | O=C(CN1C(=O)C2C3C=CC(C3)C2C1=O)Nc1nc(-c2ccccn2)cs1 (stereo not given) | 50.1 µM (active)
30 | O=S1(=O)CCN(Cc2ccccc2Cl)CC1 | inactive
31 | Cc1ccccc1C(=O)N1CCN(c2ccc(NC(=O)c3cccs3)cc2)CC1 | inactive
32 | Cc1c(CCC(=O)O)c(=O)oc2cc(OCc3ccc(Br)cc3)ccc12 | inactive
33 | COc1ccc(NC(=O)Cn2c(=O)n(CCC(C)C)c(=O)c3cccnc32)cc1Cl | inactive
34 | CC(=O)c1cccc(Nc2ccc3cc(S(=O)(=O)N4CCC(C)CC4)ccc3n2)c1 | inactive
35 | COc1cc(/C=N/NC(=O)c2ccoc2C)ccc1OCCN1CCCCC1 | inactive
36 | Cc1cccc(N2CCN(c3ccc(NC(=O)/C=C\C(=O)O)cc3)CC2)c1 | 35.5 µM (active)
37 | C[C@]1(C(=O)NCCc2c[nH]c3ccccc23)C=C[C@@H](Cc2ccccc2)N1C(=O)c1ccccc1 | 79.4 µM (active)
38 | Cc1ccccc1OCC(=O)Nc1nnc(S(=O)(=O)N2CCCC2)s1 | inactive and 3.55 µM (active)
39 | O=[N+]([O-])c1ccc(Oc2ccc(F)cc2Br)c2ccncc12 | 31.6 µM (active)
40 | CCOc1ccccc1NC(=O)Cn1c(=O)n(-c2cccc(C)c2)c(=O)c2c1c1cc(OC)ccc1n2C | inactive
41 | COc1ccc(-n2c(=O)c3sc4ccccc4c3n(CC(=O)Nc3cccc(C)c3)c2=O)cc1 | inactive
42 | Cc1ccc(Cn2c(CCCNC(=O)C3CCCCC3)nc3ccccc32)cc1 | inactive
43 | CCOC(=O)c1sc(=S)n(-c2cccc(OC)c2)c1N | 50.1 µM (active)
44 | COc1ccc(CNC(=O)c2ccc3c(O)c(S(=O)(=O)c4ccccc4)c(=O)[nH]c3c2)cc1 | inactive

Row | Structure (SMILES) | Potency
45 | COc1cccc(NC(=O)CN2C(=O)c3ccccc3Sc3ncccc32)c1 | inactive
46 | CCOC(=O)c1c(S(=O)(=O)N2CCCC(C(=O)NCc3ccc(F)cc3)C2)c(C)n(CC)c1C (stereo not given) | inactive
47 | c1ccc(COc2ccccc2CNCc2cccnc2)cc1 | inactive
48 | CCOC(=O)c1c(-c2ccccc2)oc2ccc(OCC(N)=O)cc12 | inactive
49 | CCN(C(=O)Cn1cnc2sc(C)c(S(=O)(=O)N3CCN(c4ncccn4)CC3)c2c1=O)c1ccccc1F | inactive
50 | COC(=O)/C(NC(C)=O)=C(\C)c1ccc(Cl)cc1 | inactive
51 | COCCCn1c(Cc2csc(Nc3cccc(Cl)c3)n2)nnc1SCC(=O)OC1CCCCC1 | 39.8 µM (active)
52 | O=C1OC(c2ccc(Cl)cc2)=N/C1=C\c1cccnc1 | inactive
53 | Cc1nnc(SCC(=O)Nc2ccc(S(=O)(=O)Nc3ccc(Cl)nn3)cc2)s1 | 50.1 µM (active)
54 | CC(NC(=O)CCc1cn(Cc2ccccc2Cl)c2ccccc12)c1ccccc1 (stereo not given) | inactive
55 | Cc1ccc(-c2nnc(Nc3ccc(OCC(N)=O)cc3)c3ccccc23)cc1S(=O)(=O)NCC1CCCO1 (stereo not given) | inactive
56 | Cc1cc(C)cc(NC(c2nnc(-c3cccc(F)c3)o2)c2ccc(F)cc2Cl)c1 (stereo not given) | inactive
57 | COc1ccc(OC)c(NC(=O)CCN2CCC(C)CC2)c1 | inactive
58 | CCOc1cc(/C=N/NC(=O)CN2CCCCC2)ccc1O | 56.2 µM (active)
59 | COc1ccccc1-c1ccnc2[nH]n(-c3ccccc3)c(=O)c12 | inactive
60 | COc1cc(/C=C2/SC(=S)N(Cc3ccccc3)C2=O)cc(OC)c1O | 12.6 µM (active)
61 | CCN(CC)S(=O)(=O)c1ccc(C(=O)N=c2sc3cccc(OC)c3n2C)cc1 | inactive
62 | COc1cccc(NC(=O)CN2CCN(c3nc(-c4cccc(OC)c4)cs3)CC2)c1 | inactive
63 | COc1ccc(-c2cccc(NS(=O)(=O)c3cc(C)c(OC)c(C)c3C)c2)nn1 | inactive
64 | COCCNC(=O)c1ccc2c(c1)N=C(C)c1cc(C)ccc1S2 | inactive
65 | Nc1ccc(N=Nc2ccccc2Cl)c(N)n1 | 25.1 µM (active)
